In the library only some 3.5% were active in any assay of this set; here they are far more common.
GPR151 activ: activates the human receptor GPR151 | PathHunter beta-arrestin GPR151 cells, luminescence | activation, % at 11.2 µM | Q8TDV0 | hit rate 1% among 650,000; in the data active = activation above about 4.9%
Target sequence (Q8TDV0 whole entry, looked up): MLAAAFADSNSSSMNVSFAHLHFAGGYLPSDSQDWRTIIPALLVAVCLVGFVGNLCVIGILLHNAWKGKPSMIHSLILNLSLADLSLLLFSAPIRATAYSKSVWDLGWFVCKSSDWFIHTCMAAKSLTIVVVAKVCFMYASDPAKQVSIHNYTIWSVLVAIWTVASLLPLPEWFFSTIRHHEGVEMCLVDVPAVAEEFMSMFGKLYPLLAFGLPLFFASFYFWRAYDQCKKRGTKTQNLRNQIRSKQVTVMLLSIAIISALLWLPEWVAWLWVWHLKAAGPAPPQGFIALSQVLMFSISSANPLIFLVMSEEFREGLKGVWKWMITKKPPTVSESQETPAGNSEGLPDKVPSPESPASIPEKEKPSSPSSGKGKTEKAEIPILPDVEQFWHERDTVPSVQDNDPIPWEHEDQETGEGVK
MITF inh: human MITF inhibition, primary screen; AlphaScreen MITF homodimerization, bead proximity signal; inhibition, % at 2.6 µM; hit rate 0.91% among 650,000; AID 1259374; in the data active = inhibition above about 50%
FBW7 activator: human FBW7 E3 ligase activation, primary screen. Q969H0. AlphaScreen FBW7–phospho-cyclin E peptide binding, activator screen. normalized activity (activation), % at 26.1 µM. hit rate 0.13% among 650,000; in the data active = normalized activity above about 1.9%;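 note: purified mutant Fbw7 with reduced substrate affinity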
TEAD-YAP inh: TEAD-YAP interaction inhibition. hit rate 1.4% among 640,000. inhibition, % at 9.12 µM. AID 1259422. HEK-TIYL cells, TEAD-Gal4/YAP UAS-luciferase luminescence; in the data active = inhibition above about 32%
MITF inh conf: human MITF inhibition, confirmation; shares compounds with MITF inh; AlphaScreen MITF homodimerization, biotin/His-MITF beads; inhibition, % at 2.6 µM; hit rate 16% among 4,700; AID 1259372;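 active = inhibition above a cutoff derived from the DMSO control wells, cut at about 28% in these data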;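 note: inhibitors lower the bead chemiluminescence by keeping MITF from dimerizing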
AS interf DR: optically interferes with AlphaScreen signal in dose response; shares compounds with MITF inh; AlphaScreen optical interference counterscreen, cell-free; IC50, µM; hit rate 6% among 480; call rule not given here
AlphaScreen intf2: optically interferes with AlphaScreen signal; hit rate 7.6% among 4,700; shares compounds with MITF inh; inhibition, % at 2.6 µM; AID 1259376; LysRS AlphaScreen counterscreen, signal interference, triplicate;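 active = inhibition above a cutoff derived from the DMSO control wells, cut at about 30% in these data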
Large screens that a line does not name were inactive (follow-up assays come after a bar, where shown).

Cc1sc2nc(C3CCCN(C(=O)Cc4ccc(F)cc4)C3)[nH]c(=O)c2c1C (configuration not stated)	none
CS(=O)(=O)Nc1ccc(C(=O)NCc2ccccn2)cc1	MITF inh 70 | MITF inh conf inactive | AlphaScreen intf2 inactive
O=C(C(c1ccccc1)c1ccccc1)N1CCN(Cc2ccncc2)CC1	MITF inh 62 | MITF inh conf inactive | AlphaScreen intf2 inactive
COc1cccc(Nc2nc(-c3ccccc3Cl)nc3ccccc23)c1	MITF inh 52.3 | MITF inh conf inactive | AlphaScreen intf2 inactive
O=[N+]([O-])c1cccc(CN2CCN(c3ccccn3)CC2)c1	MITF inh 51 | MITF inh conf inactive | AlphaScreen intf2 inactive
CCc1cc(OCCCN2CCN(CC)CC2)ccc1Cl	MITF inh 67 | MITF inh conf inactive | AlphaScreen intf2 inactive
c1ccc2c(CN3CCN(Cc4ccncc4)CC3)cccc2c1	MITF inh 55 | MITF inh conf inactive | AlphaScreen intf2 inactive
CC1CCN(CC(=O)Nc2ccc(N3CCCCCC3)cc2)CC1	MITF inh 52 | MITF inh conf inactive | AlphaScreen intf2 33
CCOC(=O)c1c(C)oc2ccc(N(C(=O)Oc3ccccc3)S(=O)(=O)c3ccc(Br)cc3)cc12	none
Cc1ncc(CO)c(/C=N/NC(=O)c2ccc([N+](=O)[O-])cc2Cl)c1O	MITF inh 67 | MITF inh conf inactive | AlphaScreen intf2 96
N#CC1=C(N)OC2=C(C(=O)CCC2)C1c1cn[nH]c1-c1ccc(F)cc1 (configuration not stated)	none
O=C(NCCC1=CCCCC1)c1cccnc1SCc1cccc(Br)c1	none
COc1ccc(C(=O)Nc2sc3c(c2C(N)=O)CCN(Cc2ccccc2)C3)cc1	none
CC(C)CNc1nccn2c(-c3cnn(C)c3)cnc12	none
N#Cc1ccsc1NC(=O)CNCC1CCCO1 (configuration not stated)	MITF inh 60 | MITF inh conf inactive | AlphaScreen intf2 inactive
O=C(Cc1cccs1)N1CCC(Cn2cnc3ccccc32)CC1	MITF inh 65.1 | MITF inh conf inactive | AlphaScreen intf2 inactive
CCN(CC)CC(=O)Nc1nc2ccc(OC)cc2s1	none
Cc1cc(NC2CCN(Cc3ccccc3)CC2)nc(-c2cccs2)n1	none
C(=N\N1CCOCC1)/c1cccc(Oc2ccccc2)c1	MITF inh 70 | MITF inh conf inactive | AlphaScreen intf2 inactive
Cc1nn(-c2ccccc2)c(Cl)c1CNCCCOC(C)C	none
CSC1=NSC2=NC(=O)/C(=C\c3ccc(C)o3)C(=N)N12	none
Cc1ccccc1CN1CCN(C(=O)CCC2CCCC2)CC1	MITF inh 53 | MITF inh conf inactive | AlphaScreen intf2 inactive
Cc1ccc(C(=O)/C=C/c2ccc(Br)cc2)o1	none
Cc1ccc2c(c1)C(C)CC(C)(C)N2C(=O)CNCCN1CCOCC1 (configuration not stated)	MITF inh 87 | MITF inh conf inactive | AlphaScreen intf2 inactive
CCN1CCN(C(=O)C2CCN(Cc3ccc(Cl)c(Cl)c3)CC2)CC1	MITF inh 63.4 | MITF inh conf inactive | AlphaScreen intf2 inactive
C1=CC2CC1CC2CN1CCN(Cc2ccccn2)CC1 (configuration not stated)	MITF inh 74 | MITF inh conf inactive | AlphaScreen intf2 inactive
Cc1cc(C)cc(NC(=O)c2sc(=S)n3c2[nH]c(=O)c2ccccc23)c1	none
CCN1CCN(C(=O)c2cc3nc(-c4ccco4)cc(C(F)(F)F)n3n2)CC1	none
CCCCCCC1(C)SC(NC(C)=O)=NN1C(C)=O (configuration not stated)	none
COc1cccc2cc(C(=O)N3CCC(Cn4cnc5ccccc54)CC3)oc12	MITF inh 60.3 | MITF inh conf inactive | AlphaScreen intf2 inactive
CN1C(=O)/C(=C2\SC(=Nc3ccc(F)cc3)NC2=O)c2cc(Br)ccc21	MITF inh 50.8 | MITF inh conf inactive | AlphaScreen intf2 inactive
CCOC(=O)N1CCN(c2nc(C)nc3sc(C)cc23)CC1	MITF inh 54 | MITF inh conf inactive | AlphaScreen intf2 inactive
CCCCNCCOc1cc(C)ccc1C	none
COC(=O)c1c(NC(=O)CCN2CCN(C)CC2)sc2c1CCC2	MITF inh 90 | MITF inh conf inactive | AlphaScreen intf2 inactive
c1ccc(CCCN2CCN(Cc3ccco3)CC2)cc1	MITF inh 55 | MITF inh conf inactive | AlphaScreen intf2 inactive
COc1ccc(C(=O)OCC(=O)COC(=O)c2ccc(OC)c(OC)c2)cc1OC	none
COc1ccc2c(c1)C(C)CC(C)(C)N2C(=O)CNCc1ccco1 (configuration not stated)	MITF inh 57 | MITF inh conf inactive | AlphaScreen intf2 inactive
O=C(Nc1cccnc1)c1cnn2cc(Br)cnc12	none
CC(C)(C)c1ccc(/C=C/C(=O)N2CCC(C(N)=O)CC2)cc1	MITF inh 65 | MITF inh conf inactive | AlphaScreen intf2 inactive
CCN1CCN(CCCCOc2ccc(C)cc2I)CC1	MITF inh 53 | MITF inh conf inactive | AlphaScreen intf2 inactive
COc1cccc(C(=O)/C=C/Nc2cc(OC)ccc2OC)c1	none
Cc1ccc(-c2nc3ccccc3c(=O)[nH]2)cc1	none
CC(=O)c1ccc(-c2ccc(/C=C/[N+](=O)[O-])o2)cc1	MITF inh 69 | MITF inh conf 56 | AlphaScreen intf2 31
CCC(C)NCCOCCOc1ccc(Cl)c(Cl)c1 (configuration not stated)	MITF inh 66.5 | MITF inh conf inactive | AlphaScreen intf2 inactive
CC(C)N(CCNC(=O)c1cccc(Nc2ccc3ncccc3c2)c1)C(C)C	none
CN1CCC(NCc2ccc(F)cc2)CC1	MITF inh 57 | MITF inh conf inactive | AlphaScreen intf2 inactive
COc1ccc(C(=O)Nc2cccc(-c3nc4ncccc4o3)c2C)cc1[N+](=O)[O-]	none
C#Cc1cccc(NC(=O)C(C)(C)C)c1	none
Cc1cccc(CN2CCN(C(=O)c3ccccc3F)CC2)c1	none
COc1ccc(-c2nc(Nc3ccc(Oc4ccccc4)cc3)nc(OC)n2)cc1	none
Cc1ccc(N2CCN(C(=O)Nc3ccccc3)CC2)nn1	none
O=C(Nc1ccc([N+](=O)[O-])cc1Cl)c1cc(Br)ccc1O	none
O=C(Nc1nc2c(s1)CSc1ccccc1-2)c1cc2ccccc2o1	none
CCN1CCN(CCNC(=O)Nc2ccccc2C)CC1	none
O=c1[nH]cnc2nc(-c3ccco3)c(-c3ccco3)nc12	MITF inh 87 | MITF inh conf 60 | AS interf DR inactive | AlphaScreen intf2 inactive
C=CC1CCC(O)C(N(Cc2ccccc2)S(=O)(=O)c2ccc3ccccc3c2)C1 (configuration not stated)	none
COc1cccc(CN2CCN(C(=O)c3ccncc3)CC2)c1	MITF inh 81.4 | MITF inh conf inactive | AlphaScreen intf2 inactive
C/C(CC(=O)NC12CC3CC(CC(C3)C1)C2)=N\NC(=O)c1cccc(C)c1	none
